# According to PubChem BioAssay (NCI):
# Compounds without any hit were thinned out: in the full panel of roughly 79,000, 15% have a hit. A number with no mark means an inactive call. The source made the active and inactive calls. Cut-off read from the data, not from the text of the source: active = growth inhibition above about 70%; inactive = the rest.
# What was measured:
# [1] = NCI Yeast Anticancer Drug Screen. Data for the rad52 strain (AID 147);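 note: 0% = growth of vehicle-treated control cultures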; details: S. cerevisiae rad52 mutant growth inhibition, stronger effect = higher value
# In short: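 Here a repair-compromised yeast strain receives each compound; its growth is then quantified and normalised to vehicle-only controls.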
# [2] = NCI Yeast Anticancer Drug Screen. Data for the wt1 strain (AID 149);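 note: 0% = growth of vehicle-treated wt1 cultures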; details: S. cerevisiae wt1 strain (SPY 50644) growth inhibition, stronger effect = higher value
# In short: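 Using yeast strain wt1, compound-induced growth inhibition was determined against vehicle-treated cultures.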
# [3] = NCI Yeast Anticancer Drug Screen. Data for the rad50EPP+ strain (AID 151);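 note: 0% = growth of vehicle-treated control cultures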; details: S. cerevisiae rad50 mutant strain, stronger effect = higher value
# In short: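 Read-out is yeast growth inhibition relative to vehicle; cells used were the rad50EPP+ strain.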
# [4] = NCI Yeast Anticancer Drug Screen. Data for the mgt1 strain (AID 153); details: S. cerevisiae mgt1 mutant growth inhibition, stronger effect = higher value
# In short: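 Measured: inhibition of mgt1 yeast growth by compound, normalized to vehicle-treated cultures.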
# [5] = NCI Yeast Anticancer Drug Screen. Data for the rad50 strain (AID 155);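 note: 0% = growth of vehicle-only cultures of the same strain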; details: S. cerevisiae rad50 strain growth inhibition, stronger effect = higher value
# In short: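 Relative growth inhibition (compound vs vehicle) was measured in yeast with a defined repair-gene alteration.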
# [6] = NCI Yeast Anticancer Drug Screen. Data for the mec2-1 strain (AID 157); details: S. cerevisiae mec2-1 strain, stronger effect = higher value
# In short: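 Using mec2-1 yeast: add compound, measure growth, express inhibition versus vehicle-treated cultures.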
# [7] = NCI Yeast Anticancer Drug Screen. Data for the rad14 strain (AID 159);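 note: 0% = growth of vehicle-treated control cultures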; details: S. cerevisiae rad14 strain growth inhibition, stronger effect = higher value
# In short: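 Screen for anticancer potential: a yeast strain altered in DNA damage repair is grown with compound, and reduced growth is quantified against vehicle controls.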
# [8] = NCI Yeast Anticancer Drug Screen. Data for the sgs1 mgt1 strain (AID 161);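 note: 0% = growth of cultures given vehicle only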; details: S. cerevisiae sgs1 mgt1 strain, stronger effect = higher value
# In short: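 Growth of a repair-deficient yeast mutant was monitored after compound treatment and expressed as inhibition relative to vehicle-treated cultures.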
# [9] = NCI Yeast Anticancer Drug Screen. Data for the CLN2oe strain (AID 163);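 note: 0% = growth of vehicle-only control cultures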; details: S. cerevisiae CLN2oe strain, stronger effect = higher value
# In short: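 Whole-cell yeast growth assay. A strain engineered for altered cell-cycle control received compound, and inhibition relative to vehicle-treated cultures was recorded.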
# [10] = NCI Yeast Anticancer Drug Screen. Data for the cln2 rad14 strain (AID 165);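 note: 0% = growth equal to vehicle treated cultures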; details: S. cerevisiae cln2 rad14 strain, stronger effect = higher value
# In short: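 Yeast strain cln2 rad14, bearing defects in cell cycle control and DNA repair, serves as the test system; values reflect growth inhibition compared with vehicle.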
# [11] = NCI Yeast Anticancer Drug Screen. Data for the bub3 strain (AID 167); details: S. cerevisiae bub3 mutant strain, stronger effect = higher value
# In short: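 Screening used yeast with an engineered genetic alteration affecting cell cycle control. Compound-exposed cultures were compared with vehicle cultures, and reduced growth was taken as inhibition.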
# [12] = NCI Yeast Anticancer Drug Screen. Data for the wt2 strain (AID 169);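 note: 0% = growth of vehicle-treated yeast cultures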; details: S. cerevisiae wt2 strain growth inhibition, stronger effect = higher value
# In short: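 Treated yeast vs. vehicle-treated yeast: growth inhibition determined.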
# [13] = NCI Yeast Anticancer Drug Screen. Data for the mlh1 strain (AID 171);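 note: 0% = growth of vehicle-treated control cultures of the same strain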; details: S. cerevisiae mlh1 strain growth inhibition, stronger effect = higher value
# In short: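 A yeast strain with a defined genetic lesion serves as the test organism. Cultures receive compound or vehicle, and growth is measured.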
# [14] = NCI Yeast Anticancer Drug Screen. Data for the sgs1 strain (AID 173);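 note: 0% = growth of vehicle-only control cultures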; details: S. cerevisiae sgs1 mutant, stronger effect = higher value
# In short: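 A genetically defined yeast mutant is incubated with the test compound, and its growth is compared to that of the same strain given vehicle.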
# [15] = NCI Yeast Anticancer Drug Screen. Data for the rad18 strain (AID 177); details: S. cerevisiae rad18 mutant growth inhibition, stronger effect = higher value
# In short: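 Measured value is growth inhibition of a yeast strain bearing a DNA repair alteration, referenced to vehicle-treated cells.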
# [16] = at 5.0 µM (retest, dose inferred, filed as 0.5)
# [17] = at 50.0 µM (retest, dose inferred, filed as 5.0)
compound,measurement,setting,value
CC(C)C(c1ccccc1)c1ccccc1,growth inhibition,[1]; at 1.2 µM,4%
same,growth inhibition,[1]; at 3.7 µM,9%
same,growth inhibition,[1]; at 11.0 µM,9%
same,growth inhibition,[1]; at 33.0 µM,8%
same,growth inhibition,[1]; at 100.0 µM,77% (active)
same,growth inhibition,[2]; at 1.2 µM,-1%
same,growth inhibition,[2]; at 3.7 µM,-1%
same,growth inhibition,[2]; at 11.0 µM,0%
same,growth inhibition,[2]; at 33.0 µM,-2%
same,growth inhibition,[2]; at 100.0 µM,49%
same,growth inhibition,[3]; at 1.2 µM,3%
same,growth inhibition,[3]; at 3.7 µM,6%
same,growth inhibition,[3]; at 11.0 µM,14%
same,growth inhibition,[3]; at 33.0 µM,43%
same,growth inhibition,[3]; at 100.0 µM,93% (active)
same,growth inhibition,[4]; at 1.2 µM,0%
same,growth inhibition,[4]; at 3.7 µM,0%
same,growth inhibition,[4]; at 11.0 µM,-1%
same,growth inhibition,[4]; at 33.0 µM,-6%
same,growth inhibition,[4]; at 100.0 µM,55%
same,growth inhibition,[5]; at 1.2 µM,1%
same,growth inhibition,[5]; at 3.7 µM,18%
same,growth inhibition,[5]; [16],-144%
same,growth inhibition,[5]; at 11.0 µM,9%
same,growth inhibition,[5]; at 33.0 µM,10%
same,growth inhibition,[5]; [17],70% (active)
same,growth inhibition,[5]; at 50.0 µM,10%
same,growth inhibition,[5]; at 100.0 µM,93% (active)
same,growth inhibition,[6]; at 1.2 µM,2%
same,growth inhibition,[6]; at 3.7 µM,3%
same,growth inhibition,[6]; [16],-50%
same,growth inhibition,[6]; at 11.0 µM,-10%
same,growth inhibition,[6]; at 33.0 µM,1%
same,growth inhibition,[6]; [17],-32%
same,growth inhibition,[6]; at 50.0 µM,49.4%
same,growth inhibition,[6]; at 100.0 µM,99% (active)
same,growth inhibition,[7]; at 1.2 µM,-1%
same,growth inhibition,[7]; at 3.7 µM,-5%
same,growth inhibition,[7]; at 11.0 µM,2%
same,growth inhibition,[7]; at 33.0 µM,7%
same,growth inhibition,[7]; at 100.0 µM,70% (active)
same,growth inhibition,[8]; [16],-54%
same,growth inhibition,[8]; [17],-37%
same,growth inhibition,[8]; at 50.0 µM,52.2%
same,growth inhibition,[9]; at 1.2 µM,-5%
same,growth inhibition,[9]; at 3.7 µM,-1%
same,growth inhibition,[9]; at 11.0 µM,2%
same,growth inhibition,[9]; at 33.0 µM,1%
same,growth inhibition,[9]; at 100.0 µM,69%
same,growth inhibition,[10]; [16],-52%
same,growth inhibition,[10]; [17],-33%
same,growth inhibition,[10]; at 50.0 µM,16%
same,growth inhibition,[11]; at 1.2 µM,-6%
same,growth inhibition,[11]; at 3.7 µM,1%
same,growth inhibition,[11]; [16],-67%
same,growth inhibition,[11]; at 11.0 µM,-4%
same,growth inhibition,[11]; at 33.0 µM,-4%
same,growth inhibition,[11]; [17],44%
same,growth inhibition,[11]; at 50.0 µM,-0.75%
same,growth inhibition,[11]; at 100.0 µM,66%
same,growth inhibition,[12]; at 1.2 µM,-2%
same,growth inhibition,[12]; at 3.7 µM,-2%
same,growth inhibition,[12]; at 11.0 µM,-1%
same,growth inhibition,[12]; at 33.0 µM,1%
same,growth inhibition,[12]; at 100.0 µM,56%
same,growth inhibition,[13]; at 1.2 µM,3%
same,growth inhibition,[13]; at 3.7 µM,0%
same,growth inhibition,[13]; at 11.0 µM,0%
same,growth inhibition,[13]; at 33.0 µM,2%
same,growth inhibition,[13]; at 100.0 µM,60%
same,growth inhibition,[14]; at 1.2 µM,-1%
same,growth inhibition,[14]; at 3.7 µM,-3%
same,growth inhibition,[14]; at 11.0 µM,-3%
same,growth inhibition,[14]; at 33.0 µM,-3%
same,growth inhibition,[14]; at 100.0 µM,99% (active)
same,growth inhibition,[15]; at 1.2 µM,3%
same,growth inhibition,[15]; at 3.7 µM,-1%
same,growth inhibition,[15]; at 11.0 µM,3%
same,growth inhibition,[15]; at 33.0 µM,3%
same,growth inhibition,[15]; at 100.0 µM,59%
